Experimental findings from PubChem BioAssay (NCI) are described below.

Structures are written as SMILES. The panel holds about 83,000 compounds, 20% with a hit somewhere; the sample as a whole holds those more often.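 Each cell line was grown in a 96-well plate and treated with one concentration of compound for 48 hours. Values below 10 were considered active.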 A number with no mark means an inactive call. Active and inactive are the calls of the source.

Among the test systems are NCI-H23 lung; NCI-H226 lung; NCI-H322M lung; HOP-62 NSCLC; NCI-H460 lung; HOP-92 NSCLC; NCI-H522 lung; A549/ATCC NSCLC; 786-0 renal; COLO 205 colon; DU-145 prostate; K-562 leukemia; MALME-3M melanoma; MDA-MB-231 breast; RXF 393 renal; SF-268 CNS; SF-295 CNS; SF-539 CNS; UACC-257 melanoma; M14 melanoma.
Assay in all cases: NCI-60 one-dose screen, 48 h (100 = growth as untreated, 0 = no growth, -100 = all killed)
What all share (conditions): 10 µM unless noted

For `Cc1c(N2CCCCC2)[nH]c2ccccc12`, the growth was 108% in the test on NCI-H23 lung; 119% in the test with NCI-H226 lung; 104% in the test on NCI-H322M lung; 119% in the test with HOP-62 NSCLC; 101% with NCI-H460 lung; 46.8% with HOP-92 NSCLC. Moreover, the growth was 90.2% with NCI-H522 lung; 89% with A549/ATCC NSCLC; 103% in the test with 786-0 renal; 124% in the test on COLO 205 colon; 120% in the test with DU-145 prostate; 113% in the test on K-562 leukemia. For the same molecule, the growth with MALME-3M melanoma is 121%; in the test with MDA-MB-231 breast it was 121%; with RXF 393 renal, 116%; in the test with SF-268 CNS it was 117%; in the test with SF-295 CNS, 89%; with SF-539 CNS it was 121%. Moreover, the values for the growth in the test with UACC-257 melanoma and in the test on M14 melanoma were 94% and 105%, respectively.

For `Nc1ccc(N)c2c1C(=O)c1cccc([N+](=O)[O-])c1C2=O`, the growth is -29.1% (active) in the test on NCI-H23 lung; 16.6% in the test with NCI-H226 lung; 2.12% (active) in the test on NCI-H322M lung; 9.73% (active) in the test on HOP-62 NSCLC; -3.34% (active) in the test on NCI-H460 lung; 63.3% in the test with HOP-92 NSCLC. Moreover, the growth is 25.6% in the test on NCI-H522 lung; 20.8% with A549/ATCC NSCLC; 17.4% with 786-0 renal; 66.3% with COLO 205 colon; -15.9% (active) with DU-145 prostate; 40.4% in the test with K-562 leukemia. Also, the growth in the test with MALME-3M melanoma was 54.3%; in the test on MDA-MB-231 breast, 67.9%; in the test with RXF 393 renal, 45.7%; in the test on SF-268 CNS, 57.3%; with SF-295 CNS, 21.3%; in the test with SF-539 CNS it was 23.6%. The growth in the test with UACC-257 melanoma is 52.3%; in the test with M14 melanoma it was 30.8%.

As to `CCOC(=O)C1=C(c2ccccc2)N=C2N(c3ccccc3)N=C(C(C)=O)N2C1c1ccc(Br)cc1` (stereo not given), the growth in the test on NCI-H23 lung was 94.3%; in the test on NCI-H226 lung it was 96.1%; with NCI-H322M lung, 95.3%; in the test with HOP-62 NSCLC, 103%; in the test on NCI-H460 lung, 98%; with HOP-92 NSCLC, 89.5%. The growth is 95.3% in the test on NCI-H522 lung; 91.2% in the test with A549/ATCC NSCLC; 100% in the test on 786-0 renal; 124% in the test on COLO 205 colon; 101% in the test with DU-145 prostate; 86.9% in the test with K-562 leukemia. Moreover, the growth with MALME-3M melanoma is 97.3%; in the test on MDA-MB-231 breast, 89.2%; with RXF 393 renal it was 66.8%; in the test with SF-268 CNS, 92.6%; in the test with SF-295 CNS it was 90.3%; in the test with SF-539 CNS it was 96.3%. Also, the values for the growth in the test on UACC-257 melanoma and in the test with M14 melanoma were 93.4% and 100%, respectively.

`Nc1ncc(-c2ccc3ncnc(N4CCc5ccc(Cl)cc54)c3c2)cn1`: the growth was 12.4% in the test on NCI-H23 lung; 0.981% (active) in the test on NCI-H226 lung; -15.4% (active) in the test with NCI-H322M lung; -11.9% (active) in the test with HOP-62 NSCLC; 4.03% (active) with NCI-H460 lung; -34.5% (active) with HOP-92 NSCLC. Further, the growth in the test with NCI-H522 lung is -15.7% (active); in the test with A549/ATCC NSCLC, 0.08% (active); with 786-0 renal, -0.891% (active); with COLO 205 colon, -25.8% (active); in the test on DU-145 prostate, 10%; in the test on K-562 leukemia, 10.5%. Further, the growth with MALME-3M melanoma is -17.4% (active); in the test on MDA-MB-231 breast, -3.01% (active); in the test with RXF 393 renal it was -29.4% (active); in the test with SF-268 CNS, 11.2%; in the test with SF-295 CNS, -7.57% (active); with SF-539 CNS, -68.8% (active). Besides, the growth with UACC-257 melanoma was 8.1% (active); with M14 melanoma, 8.74% (active).

With `COc1ccc(/C=C/C(=O)c2ccc(-n3cc(CN4CCN(c5cc6c(cc5F)c(=O)c(C(=O)O)cn6C5CC5)CC4)nn3)cc2)cc1`, the growth was 78.7% in the test with NCI-H23 lung; 67.3% in the test with NCI-H226 lung; 72.8% in the test with NCI-H322M lung; 75.6% in the test with HOP-62 NSCLC; 77.9% with NCI-H460 lung; 66.6% in the test with HOP-92 NSCLC. The growth was 67.6% in the test on NCI-H522 lung; 66.1% with A549/ATCC NSCLC; 71.9% with 786-0 renal; 98.2% with COLO 205 colon; 83.2% in the test on DU-145 prostate; 42.6% in the test on K-562 leukemia. The growth was 66.2% in the test with MALME-3M melanoma; 67.2% with MDA-MB-231 breast; 64.2% with RXF 393 renal; 56% in the test on SF-268 CNS; 94.9% in the test on SF-295 CNS; 50.8% with SF-539 CNS. Moreover, the growth is 78.7% in the test on UACC-257 melanoma and 59% in the test with M14 melanoma.

With `CCN1C(=O)N(CC)C2C1NN=c1s/c(=C\c3ccc([N+](=O)[O-])cc3)c(=O)n12` (stereo not given), the growth with NCI-H23 lung was 47%; in the test on NCI-H226 lung it was 66.8%; with NCI-H322M lung, 54.6%; with HOP-62 NSCLC it was 42.6%; in the test on NCI-H460 lung it was 8.23% (active); in the test on HOP-92 NSCLC it was 79.2%. The growth in the test on NCI-H522 lung is -0.229% (active); in the test with A549/ATCC NSCLC it was 30.4%; in the test on 786-0 renal, 44.1%; in the test on COLO 205 colon, 13.3%; in the test on DU-145 prostate, 19.9%; in the test on K-562 leukemia, 9.56% (active). For the same molecule, the growth in the test on MALME-3M melanoma is 45.7%; in the test with MDA-MB-231 breast, 18.5%; in the test with RXF 393 renal, 2.89% (active); in the test with SF-268 CNS, 71.5%; with SF-295 CNS, 13.2%; in the test on SF-539 CNS it was -7.87% (active). The growth with UACC-257 melanoma was 31.1%; with M14 melanoma, 12%.

As for `CC(=O)O[C@H]1C[C@@]2(C)[C@@H](C[C@@H](O)[C@H]3[C@@]4(C)CC[C@H](N5CCCC5)[C@@H](C)[C@@H]4CC[C@@]32C)/C1=C(\CCC=C(C)C)C(=O)O`, the growth in the test on NCI-H23 lung was 95.7%; with NCI-H226 lung, 94.6%; in the test with NCI-H322M lung, 101%; with HOP-62 NSCLC, 100%; in the test with NCI-H460 lung it was 101%; in the test with HOP-92 NSCLC, 83.7%. Moreover, the growth was 91.2% with NCI-H522 lung; 102% in the test with A549/ATCC NSCLC; 105% in the test on 786-0 renal; 108% with COLO 205 colon; 105% in the test on DU-145 prostate; 14.8% with K-562 leukemia. Also, the growth with MALME-3M melanoma was 95.6%; in the test on MDA-MB-231 breast it was 109%; in the test on RXF 393 renal, 98.9%; in the test on SF-268 CNS, 98.9%; in the test on SF-295 CNS, 96.3%; with SF-539 CNS, 96.1%. The results for the growth in the test with UACC-257 melanoma and in the test with M14 melanoma were 98.1% and 92.2%, respectively.
